TRPML1 inh = inhibitors of human TRPML1 channel; actives 0.02% (n = 390,000); TRPML1-inducible cells, Ca2+ dye fluorescence, FDSS; active compounds read low; inhibition of EC80 agonist-evoked calcium signal; Q9GZU1; AID 624415; activity change, negative = inhibition, % (concentration not given with the values); in the data active = activity change below about -50%; inconclusive = between about -30% and that limit;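 note: stimulus is agonist 54-4 at its EC80 concentration; % is set by controls: 0 for no effect and ±100 for the full control effect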
Target sequence (Q9GZU1 whole entry, looked up): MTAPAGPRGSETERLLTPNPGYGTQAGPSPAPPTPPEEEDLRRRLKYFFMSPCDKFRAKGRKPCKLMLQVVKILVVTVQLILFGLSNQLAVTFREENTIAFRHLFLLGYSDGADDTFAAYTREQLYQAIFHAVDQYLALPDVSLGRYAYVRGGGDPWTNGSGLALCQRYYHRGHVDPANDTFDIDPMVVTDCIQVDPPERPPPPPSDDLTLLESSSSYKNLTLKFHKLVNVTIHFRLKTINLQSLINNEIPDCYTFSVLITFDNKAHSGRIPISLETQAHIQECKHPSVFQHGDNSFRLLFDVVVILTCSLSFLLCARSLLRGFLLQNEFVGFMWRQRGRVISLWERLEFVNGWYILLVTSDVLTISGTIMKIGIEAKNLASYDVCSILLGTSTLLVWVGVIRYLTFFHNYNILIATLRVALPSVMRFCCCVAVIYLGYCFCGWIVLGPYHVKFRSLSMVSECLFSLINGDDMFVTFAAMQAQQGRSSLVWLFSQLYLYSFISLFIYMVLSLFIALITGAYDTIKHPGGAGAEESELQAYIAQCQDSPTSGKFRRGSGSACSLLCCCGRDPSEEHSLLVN
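Calcium fluorescence in TRPML1-DL cells induced overnight with Tet: a 110 s read after compound pin addition, then a 110 s antagonist read after challenge with 54-4 at 4 uM final (EC80).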
Vif-A3G inh = Vif-A3G binding inhibition; HeLa A3G-eYFP + Vif (tagged APOBEC3G with the HIV-1 protein that degrades it), YFP fluorescence, overnight; Potency, µM (titrated, usually from 46.1 µM), for the others: at the top dose activity, negative = active, usual class: inhibitors; actives 0.076% (n = 410,000); AID 602310; note: potency is the fitted concentration of half-maximal effect; % is set by controls: 0 for no effect and ±100 for the full control effect; nearly all actives have a fitted effect of over 60% in size
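Read-out is eYFP fluorescence (Ex 488/Em 500-530) from Vif-expressing HeLa A3G-eYFP cells; more signal means A3G escaped Vif-mediated degradation. Cells plated overnight, compound pinned in, incubated overnight at 37 deg C.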
Vif-APOBEC3F blk = inhibitors of Vif-A3F interaction; HeLa A3F-eYFP + Vif (tagged APOBEC3F with the HIV-1 protein that degrades it), YFP fluorescence increase; Potency, µM (series often up to 46.1 µM), for the others: top-dose activity, negative = active; actives 0.2% (n = 390,000); AID 602313; note: potency is the fitted concentration of half-maximal effect; % of control where 0% means no effect; nearly all actives have a fitted effect of over 65% in size
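Fluorescence increase (Ex 488/Em 500-530) after overnight compound treatment at 37 deg C flags inhibition of Vif-driven A3F-eYFP loss in stable HeLa A3F-eYFP/Vif cells seeded overnight beforehand.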
AT treatment = potential ataxia-telangiectasia treatments restoring KAP-1 phosphorylation; F2112 A-T fibroblasts, KAP-1 phosphorylation AlphaLISA; neocarzinostatin DNA damage 30 min before lysis; actives 0.19% (n = 320,000); Potency, µM (doses to about 57.5 µM), for inactives: at the highest dose activation, actives largely listed as activators; note: potency is the fitted concentration of half-maximal effect; % of control where 0% means no effect; nearly all actives have a fitted effect of over 45% in size
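ATM-like activity read as KAP-1 phosphorylation via AlphaLISA donor/acceptor antibody pairs after lysis and 6 hr at 25C. Cells were ATM-null patient fibroblasts (F2112, hTERT), dosed 60 min, then exposed to the DSB inducer NCS for 30 min.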
TRPML1 ag = human mucolipin-1 channel agonism | Q9GZU1 | TRPML1-expressing cells, Ca2+ dye fluorescence, FDSS | activation, % (no concentration beside the values) | actives 0.12% (n = 410,000) | AID 624414; in the data active = activation above about 50%; inconclusive = mostly about 30% to 49%; note: 0% is about no effect
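Cells: TRPML1-DL, 1X Tet inducer, ~16 h at 37 degrees C/5% CO2. Dye: ABD Ca8 no-wash + quencher, 45-90 min RT. Read: 10 s baseline, compound add, 110 s agonist phase; 54-4 EC80 (4uM final), 110 s antagonist phase.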
An asterisk follows results filed as active. Hits are enriched below; roughly 0.54% of the tested compounds scored in any of these assays. Unless noted, calls come from the whole dose curve; as a rule, active = well fitted curve in the direction sought with a large enough effect; inconclusive = small, poorly fitted or top-dose-only effect, or another doubt; inactive = no such curve, though single readings can be large; an effect the other way counts as inactive or inconclusive.

For CCOC(=O)c1c(C)oc2c1c(CN1CCN(CCO)CC1)c(O)c1ccccc12 the results were TRPML1 inh -1, Vif-A3G inh -11%, Vif-APOBEC3F blk -1%, AT treatment -4% and TRPML1 ag 4.
For O=C(N/N=C/c1c(O)n(-c2ccc(Cl)cn2)c(=O)c2ccccc12)c1ccncc1 the results were TRPML1 inh 0, Vif-A3G inh -19%, Vif-APOBEC3F blk 22µM*, AT treatment -5% and TRPML1 ag 11.
Screening CC(C)(C)n1ncc2c(=O)n(Cc3cccc(C#N)c3)cnc21 returned TRPML1 inh 0, Vif-A3G inh -2% and TRPML1 ag 0.
Screening N#Cc1c(C(F)(F)F)cc(-c2ccco2)nc1SCc1ccccn1 returned TRPML1 inh 0, Vif-A3G inh inconclusive, Vif-APOBEC3F blk 25µM* and TRPML1 ag 8.
CCN1CCc2c(sc(NC(=O)c3ccc(C(=O)c4ccccc4)cc3)c2C(N)=O)C1 was read as TRPML1 inh 16, Vif-A3G inh -7%, Vif-APOBEC3F blk -4%, AT treatment -6% and TRPML1 ag 1.
CCCCCCc1cc2cc(C(=O)OCC)c(=O)oc2cc1O was read as TRPML1 inh 6, Vif-A3G inh 0%, Vif-APOBEC3F blk 8%, AT treatment 1% and TRPML1 ag 1.
`CCN(c1cc(C)cc(C)c1)S(=O)(=O)c1nnc(NC(=O)C2CCCCC2)s1` gave TRPML1 inh inconclusive, Vif-A3G inh 0%, Vif-APOBEC3F blk -1% and TRPML1 ag 5.
COCCn1c(C)cc(O)c(C(c2ccc(Cl)cc2)N2CCCCC2)c1=O (configuration not stated) was read as TRPML1 inh -17, Vif-A3G inh 3%, Vif-APOBEC3F blk -6% and TRPML1 ag 1.
COc1ccc(C2NC(=S)NC3=C2N2CCC3CC2)cc1 (configuration not stated) was read as TRPML1 inh -7, Vif-A3G inh 2%, Vif-APOBEC3F blk 4%, AT treatment 2.5µM* and TRPML1 ag 0.
Screening Cc1ccc(C(C)C)c(OCCN2CCc3ccccc3C2)c1 returned TRPML1 inh -6, Vif-A3G inh -7%, Vif-APOBEC3F blk -1%, AT treatment 35µM* and TRPML1 ag 2.
For COc1cc(/C=C2\CC/C(=C\c3cc(OC)c(OC)c(OC)c3)C2=O)cc(OC)c1OC the results were TRPML1 inh 3, Vif-A3G inh -5%, Vif-APOBEC3F blk -27%, AT treatment 1% and TRPML1 ag 0.
Screening CCOC(=O)N=Nc1c(O)n(Cc2ccccc2)c2ccccc12 returned TRPML1 inh 22, Vif-A3G inh 0%, Vif-APOBEC3F blk -12%, AT treatment -2% and TRPML1 ag 2.
For Cc1coc(NC(=O)CSc2nc(-c3ccncc3)cc(C(F)(F)F)c2C#N)n1 the results were TRPML1 inh -5, Vif-A3G inh inconclusive, Vif-APOBEC3F blk 11µM*, AT treatment 2% and TRPML1 ag 1.
Screening COC(=O)c1ccc(S(=O)(=O)N2CCCN(Cc3cccc(Br)c3F)CC2)n1C returned TRPML1 inh 38, Vif-A3G inh 0%, Vif-APOBEC3F blk 3%, AT treatment 40µM* and TRPML1 ag 2.
CC(=O)Nc1nc2cc(C(N)=O)ccc2s1 was read as TRPML1 inh -10, Vif-A3G inh -7%, Vif-APOBEC3F blk 0%, AT treatment 6% and TRPML1 ag 0.
COc1ccc2c(C)cc(SCC(=O)NC3CCCCC3)nc2c1 was read as TRPML1 inh -16, Vif-A3G inh -3%, Vif-APOBEC3F blk inconclusive, AT treatment 3% and TRPML1 ag -1.
`Cc1cccc(C)c1-n1ncc(C(=O)N2CCN(c3ccccn3)CC2)c1C1CCN(C(=O)OC(C)(C)C)CC1` gave TRPML1 inh -17, Vif-A3G inh -3%, Vif-APOBEC3F blk -3% and TRPML1 ag 4.
Screening Cc1nc2cc(C(=O)NCCC3=CCCCC3)ccc2n1-c1ccc(Br)cc1 returned TRPML1 inh -1, Vif-A3G inh -4%, Vif-APOBEC3F blk -5% and TRPML1 ag 1.
